Pf apPOL inh: Pf-apPOL DNA polymerase inhibition. Recombinant Pf-apPOL, molecular beacon fluorescence, 1.5 h. inhibition, % at 10 µM. hit rate 0.25% among 210,000. AID 1794808
mHTT CaM bind: disrupts binding of mutant huntingtin to calmodulin. P42858. AlphaScreen His-mHTT/GST-CaM binding, luminescence. inhibition, % at 15 µM. hit rate 3.6% among 190,000. AID 1671202;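 also: 0% = both proteins with DMSO and 100% = one protein alone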
* hit, by the source's call; x = not tested or not shown. A selection: hits, their analogues and other compounds. The true share with any hit is near 3.6%. Rule as the data show it: active = inhibition above about 50%; inactive = the rest.

SMILES	Pf apPOL inh	mHTT CaM bind
CC(=O)N1CCc2sc(C(=O)N3CCN(c4cc(C)ccc4C)CC3)cc2C1	0.9	65.0*
Cc1ccccc1C1CCCN1C(=O)c1cc(C(C)C)on1 (configuration not stated)	6.4	-6.9
COc1cc(C2CC(=O)Nc3n[nH]c(C)c32)ccc1OCc1cccc(Cl)c1 (configuration not stated)	-0.3	55.5*
CCOc1ccccc1CN1CCC(C(=O)N2CCN(Cc3ccc4c(c3)OCO4)CC2)CC1	-1.1	2.0
COc1ccc(OC)c(NS(=O)(=O)c2ccc3[nH]c4c(c3c2)CCCC4)c1	-1.4	71.3*
Cc1ccc(F)cc1S(=O)(=O)NCCC1CCN(C(=O)c2ccccc2)CC1	2.1	54.3*
COc1ccc(-c2nnc(-c3ccc(OC)cc3)nn2)cc1	-1.8	1.0
Fc1ccc(C2Nc3ccc(Br)cc3C3C=CCC32)cc1 (configuration not stated)	-0.8	15.0
COc1ccc(NC(=O)C2CC(=O)NC(=Nc3ccc(C)c(C)c3)S2)cc1 (configuration not stated)	-6.1	2.3
OC[C@@H]1[C@@H](c2ccc(F)cc2)C(c2cccc(Cl)c2)=NN1c1ccccc1	-0.1	71.7*
Cc1ccc(S(=O)(=O)N2CCCC(C)(C(=O)NCc3ccccc3)C2)cc1C (configuration not stated)	-5.0	-0.2
Cc1oc2ccc(OC(C(=O)O)c3ccccc3)cc2c1C(=O)O (configuration not stated)	-3.0	-5.6
CCN(CC)S(=O)(=O)c1ccc2[nH]cc(C(=O)NCCCN3CCCC3=O)c(=O)c2c1	-23.8	51.0*
COCCN1C(=O)c2ccccc2C(C(=O)N(C)c2ccc(C(C)C)cc2)C1c1ccc(F)cc1 (configuration not stated)	-1.6	57.0*
COc1ccccc1-c1nc(C2CCN(C(=O)Cc3c[nH]c4ccccc34)CC2)no1	-5.8	76.3*
Cc1ccc(CCNS(=O)(=O)c2ccc3[nH]c4c(c3c2)CCCC4)cc1	0.2	84.6*
O=C1NC(=Nc2ccccc2Cl)S/C1=C\c1cccc([N+](=O)[O-])c1O	5.8	44.0
CN(CCCNC(=O)C1CCCN(c2ccc(N3CCOCC3)nn2)C1)c1ccccc1 (configuration not stated)	-4.6	54.7*
CC(=O)Nc1ccc(C2(C(=O)N3CCCCC3)CCC2)cc1	1.4	6.9
O=[N+]([O-])c1cc([N+](=O)[O-])c2cc(-c3ccncc3)oc2c1	16.7	-1.0
O=C(NCC(c1cccnc1)N1CCc2ccccc21)c1cccc([N+](=O)[O-])c1 (configuration not stated)	-4.5	35.1
O=C1C=CC(=NOC(=O)c2ccccc2Br)C=C1	9.9	89.0*
O=C1CC2c3ccccc3C1C1C(=O)N(c3ccccn3)C(=O)C21 (configuration not stated)	6.5	3.0
COc1cccc(NC(=O)N2CCCC3(C2)Nc2ccccc2NC3=NC(C)(C)C)c1 (configuration not stated)	1.8	11.8
C=CCc1c(C)[nH]c2ccccc2c1=O	-37.8	2.7
SMILES	Pf apPOL inh	mHTT CaM bind
NC(=S)NN=Cc1ccccc1O	39.3	84.6*
CC(C)N1C(=O)Cc2ccccc2C1C(=O)NCc1ccc(F)cc1 (configuration not stated)	3.1	-6.0
O=C1CCN(Cc2ccccc2)CCN1[C@H](COc1ccccc1)c1ccccc1	-3.6	84.8*
CC(=O)Nc1ccc(CNc2ccc3c(c2)CCC3)cc1	3.8	38.8
CCc1ccc(N2C(C)=NS(=O)(=O)c3cccnc32)cc1	-4.7	-5.9
CCOC(=O)N1CCN(c2nc(-c3ccc(C)cc3)nc3ccccc23)CC1	1.6	-8.0
O=C(CSc1nnc(-c2ccco2)c(-c2ccco2)n1)Nc1cccc(C(=O)O)c1	-3.8	45.0
Cc1cccc(OCC(=O)N2CCc3c(c(C(=O)NCc4ccc(F)cc4)nn3C)C2)c1	-7.5	55.2*
CCN(CC)c1ccc(/C=C2/N=C(c3ccc(F)cc3)OC2=O)cc1	-4.3	1.0
Cc1c(Cl)cccc1NC(=O)c1cncc(Br)c1	-6.9	-10.8
O=c1/c(=C/c2c(F)cccc2Cl)sc2nc(-c3cccs3)nn12	-6.4	5.0
CC(C)COc1ccc2c(c1)c1c3n2CCNC3CCC1 (configuration not stated)	x	47.8
COc1cccc2c1OC(c1cccc(F)c1)N1N=C(c3ccco3)CC21 (configuration not stated)	-17.4	32.0
CN1CCN(C(=O)C2CCN(c3nc4ccc(-c5cncnc5)nc4s3)CC2)CC1	2.6	15.3
Cc1nc(C(=O)N(C)C)c(C)n1C1CCN(C)CC1	-4.2	-1.4
O=C(CC1COc2ccccc2NC1=O)Nc1cccc2ccccc12 (configuration not stated)	-79.8	68.9*
O=C1c2ccccc2C(=O)c2c1ccc(C(=O)N1CCC3(CC1)OCCO3)c2NCCO	1.1	41.0

Bioassay records from PubChem BioAssay.
